The whole screen tested about 330,000 compounds, of which about 1,000 (0.3%) were called active. Another 3% or so got no clear call; they are omitted. The full list was thinned out, with actives kept by preference. Values without a mark were called inactive. The call rests on the fitted dose curve; in most records, active means well fitted inhibition curve with a large enough effect; inconclusive means small, poorly fitted or top-dose-only effect; inactive means no such curve, though single readings can be large or run the other way; tested in mouse RAW 264.7 cells.
Test: qHTS for Inhibitors of Cell Surface uPA Generation; further: nearly all actives have a fitted effect of over 55% in size
Settings: cell surface uPA generation assay; series mostly up to 38.3 µM; activity change, negative = inhibition: at the top concentration
From the text: The overall objective of this project is to perform a quantitative high throughput screen (qHTS) to identify novel compounds that inhibit the generation of cell surface urokinase activity. The urokinase plasminogen activator (uPA) is one of the two primary endogenous systems that mediate plasminogen activation into plasmin. Members of this system, including uPA and its receptor (uPAR), are overexpressed in several malignant tumors. This system plays a major role in adhesion, migration, invasion and metastasis of cancer cells. Small molecule inhibitors of the uPA system will serve as probes to understand the molecular mechanisms of the uPA cascade and better understanding the microenvironmental circumstances that facilitate the activation of plasminogen by uPA, and finally may provide novel candidate agents for anticancer drug therapy.
[…] […] Upon inhibition of the uPA activation cascade, the subsequent cell surface uPA activity-dependent translocation of LF into the cytoplasm is inhibited. ATP-Lite is used to measure intracellular ATP concentrations, which remain increased if LF entry into the cytoplasm is inhibited. This validation assay was performed using a small set of validation compounds.
NIH Chemical Genomics Center [NCGC]
NIH Molecular Libraries Probe Centers Network [MLPCN]
Assay Submitter (PI): Thomas Bugge, National Institute of Dental and Craniofacial Research, NIH
Cultured RAW 264.7 were dispensed into 1536-well clear bottom, white walled tissue culture plates at a density of 4000 cells/well and were incubated overnight (12-16 h) at 37 C in a 5% CO2 incubator. Serially diluted compounds in 23 nl DMSO were added to cells. […] Compound and reagent-treated plates were incubated for 24 h at 37 C in a 5% CO2 incubator. Perkin Elmer ATPlitetrade mark 1 step (3 ul) was then added to each well. Luminescence was detected using a Perkin Elmer ViewLuxtrade mark plate reader.
1.Dispensing RAW 264.7 cells into 1536-well, white walled tissue culture plates at a density of 4000 cells/well (4 uL).
2.Incubation at 37 C in a 5% CO2 incubator overnight.
3.Serially diluting compounds (1:5 serial dilution; 0.0024 uM to […] final concentration) in 23 nl DMSO.
5.Incubating the compound and reagent-treated plates for 24 hours at 37 C in a 5% CO2 incubator.
6.Adding ATP-Lite (3 ul).
7.Reading plates by ViewLux with an exposure length of 5 seconds.
On the % scale 0 is the no-effect control and ±100 the full control effect; potency means the concentration at half of the fitted maximal effect.

| SMILES | Potency | activity change, negative = inhibition [%] |
| --- | --- | --- |
| CCOC(=O)C1(c2ccccc2)CCN(CC(O)c2ccc(NC(C)=O)cc2)CC1 (stereo not given) |  | -1.41 |
| CC1(c2cccc([N+](=O)[O-])c2)CC(C)(C)N(C(=O)c2ccccc2)c2ccccc21 (stereo not given) |  | 52.7 |
| C=C(C)C1(CCCC)C(=O)NC(=S)NC1=O |  | 2.2 |
| CCOc1ccc(-c2cc(C)[n+](CCN(CC)CC)c(-c3ccc(OCC)cc3)c2)cc1 | 3.55 µM (active) |  |
| CC(=O)OC1C2(CC3N4C(=O)C5(CO)SSC4(CC31O)C(=O)N5C)OC(C)C(C)(C)C2=O (stereo not given) |  | -9.77 |
| Cc1cc(C)c2c(c1)NP(=S)(c1ccccc1)N2 (stereo not given) |  | -3.79 |
| CC1CCCN1CCC(C(N)=O)(c1ccccc1)c1ccccc1 (stereo not given) |  | 4.44 |
| CC12CCC3C(CCC4CC(=O)CCC43C)C1CC(=NO)C2=O (stereo not given) |  | -4.31 |
| CC1C(=O)OC2CCN3CC=C(COC(=O)C(C)(O)C1(C)O)C23 (stereo not given) |  | -1.98 |
| CC1=CC(=Cc2sc3ccccc3[n+]2C)C=C(C)O1 | 5.01 µM (active) |  |
